We go through 66 compounds from PubChem BioAssay AID686978 (National Center for Advancing Translational Sciences (NCATS), 2013).

The whole screen tested about 420,000 compounds, of which about 64,000 (15%) were called active. Roughly 27% stayed inconclusive and do not appear here. Not all results are given here. Unmarked numbers belong to inactive results. The call rests on the fitted dose curve; in most records, active means well fitted inhibition curve with a large enough effect; inconclusive means small, poorly fitted or top-dose-only effect; inactive means flat fitted curve, though single readings scatter.
On the % scale 0 is the no-effect control and ±100 the full control effect; potency means the concentration at half of the fitted maximal effect.

This experiment is described as follows: qHTS for Inhibitors of human tyrosyl-DNA phosphodiesterase 1 (TDP1): qHTS in cells in absence of CPT. Further: nearly all actives have a fitted effect of over 55% in size. The note with it: DT40 Tdp1-/- hTDP1 cells, no CPT, ATP luminescence, 48 h; activity change, negative = growth inhibition: at 46.2 µM (top of the series). The procedure, abridged: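 Chicken DT40 Tdp1-/- cells stably complemented with human TDP1 were seeded at 400 cells/well with DMSO in place of 20 nM camptothecin. After compound pinning, cells grew at least 48 hr at 37 °C; viability read by CellTiter-Glo luminescence.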
A general note: Quantitative high-throughput screening tests each substance at several concentrations.
Take `Cn1c(-c2ccc(C(F)(F)F)cc2)cc2onc(-c3ccccc3)c2c1=O`: the “activity change, negative = growth inhibition” value is -2.85%. Take `CC(C)(C)NCc1cc(Br)ccc1OC1CCCC1`: the Potency is 16.4 µM (active). With `COCCCn1c(CCC(=O)O)ccc1-c1ccc(F)cc1`, the “activity change, negative = growth inhibition” value was -4.41%. Still for that read-out and setting: under `OC(COCc1ccco1)CN1CCN(c2ccccc2)CC1` (stereo unspecified) stands -2.82%; under `O=C(c1cccc(S(=O)(=O)Nc2ccccc2Cl)c1)N1CCN(C(=O)c2ccco2)CC1`, 1.12%; under `COc1ccccc1-c1cc2nc(C)c(CCC(=O)NC3CCCCC3)c(C)n2n1`, -19.4%. Same read-out and setting: under `COCC1CCN(C(=O)c2ccc3oc(Cc4ccccc4)nc3c2)C1` (stereo unspecified) stands 5.22%.

On to `Cc1cccc(C)c1NC(=O)CS(=O)CC(=O)N1CCN(c2ccccc2)CC1` (stereo unspecified), for which the Potency entry is “inactive”.

Turning to `CN(C)c1cc[n+](Cc2ccccc2)cc1`, the Potency is 0.411 µM (active). Consider `O=C(Nc1ccnn1C1CCN(Cc2cccc(OCCO)c2)CC1)C1CCCC1`, for which the “activity change, negative = growth inhibition” value was 0.788%. Same read-out and setting: for `O=C(NCc1ccco1)C1CCCN1S(=O)(=O)c1ccccc1C(F)(F)F` (stereo unspecified) the value was -18.2%. Still for that read-out and setting: for `CC1Cc2ccccc2N1C1=CC(=O)CC(C)(C)C1` (stereo unspecified) the value was 3.77%.

As to `Clc1ccc(Cc2nnc(-c3cccs3)o2)cc1`, the “activity change, negative = growth inhibition” value is -21.9%. Turning to `CCN(CC)S(=O)(=O)c1ccc(C(=O)N2CCN(C3=NS(=O)(=O)c4ccccc43)CC2)cc1`, the “activity change, negative = growth inhibition” value is 9.61%. Same read-out and setting: under `O=S(=O)(c1ccc(Cl)s1)N1CCC2(CC1)OCCO2` stands -12.2%; under `COc1cc(CNCc2ccc3c(c2)OCO3)c([N+](=O)[O-])cc1OC`, -21.4%.

In the case of `COc1ccc2[nH]c3c(c2c1)CCN1C(=O)C(CC(=O)NCCc2ccccn2)C[C@H](C(=O)N2CCOCC2)[C@@]31C` (stereo partly specified), the “activity change, negative = growth inhibition” value was -1.15%. For `COc1cc(OC)c(NC(=O)C2CCCN2C(=O)OCc2ccccc2)cc1Cl` (stereo unspecified), the “activity change, negative = growth inhibition” value is 11.7%. Still for that read-out and setting: for `Nc1ncnc(Nc2cccc(Cl)c2Cl)n1` the value was 24.3%; for `NC(=O)Cn1cc(/C=N\NS(=O)(=O)c2ccccc2)c2ccccc21`, 19.2%; for `C=CCN1CC(C)/C(=N\O)CC1C` (stereo unspecified), -4.43%. For `Cn1c(=O)c2c(nc(NCCNC(=O)c3ccco3)n2Cc2ccccc2F)n(C)c1=O`, the Potency was 18.4 µM (active).

For the compound `COCCNS(=O)(=O)c1cc(Br)ccc1OC`, the “activity change, negative = growth inhibition” value was 8.91%. Turning to `Cc1cc(NC(=O)Nc2c[nH]c(=O)[nH]c2=O)ccc1Br`, the “activity change, negative = growth inhibition” value is 6.32%.

Turning to `O=S(=O)(NCCS(=O)(=O)N1CCN(c2ccccc2)CC1)c1ccc(Cl)cc1`, the “activity change, negative = growth inhibition” value was -19.2%. Take `COc1ccc(CNC(=O)CCCn2nc(C)c([N+](=O)[O-])c2C)cc1`: the “activity change, negative = growth inhibition” value is -22%. For `CCCc1ccc(C(=O)[C@@H]2[C@@H](C(C)=O)N3c4ccc(F)cc4C=C[C@@H]3[C@@]23C(=O)Nc2ccccc23)cc1`, the Potency is 18.4 µM (active).

As to `CCCCN(C(=O)c1ccc(S(=O)(=O)N2CCOCC2)cc1)C1CCS(=O)(=O)C1` (stereo unspecified), the “activity change, negative = growth inhibition” value was 2.31%. As to `COc1ccc(NC(=O)CSCc2ccc([N+](=O)[O-])cc2)cc1OC`, the “activity change, negative = growth inhibition” value is -29.2%.

Take `COc1cc(OC)c(NC(=O)c2nc(-c3ccncc3)no2)cc1Cl`: the “activity change, negative = growth inhibition” value was -5.54%. On the same count and under the same terms, under `CC(C)C(=O)Nc1c2c(nn1-c1ccccc1)CSC2` stands 4.86%; under `CCCCC/C=C\CC1OC1CCCCCCCC(=O)O` (stereo unspecified), -12.2% [at 0.628 µM]. Turning to `Cc1n[nH]c(=O)c2c1nnn2Cc1ccc(F)cc1`, the “activity change, negative = growth inhibition” value is 17.2%. As to `O=C(Nc1ccc(C(=O)NCc2ccccc2Cl)cc1)C1=CSCCO1`, the “activity change, negative = growth inhibition” value was -20.2%. For `O=C1Cc2cc(S(=O)(=O)Nc3cccc(F)c3)ccc2N1`, the “activity change, negative = growth inhibition” value is 0.84%.

Turning to `CCOc1ncccc1C(=O)Nc1ccc(S(=O)(=O)Nc2nc(C)cc(C)n2)cc1`, the “activity change, negative = growth inhibition” value was -3.56%. For the compound `C=CCNC(=S)/N=c1/ccccn1Cc1ccccc1`, the Potency is 1.84 µM (active).

On to `Cc1ccc(NC(=S)NCCc2ccc(Cl)cc2)c(C)c1`, for which the Potency is 18.4 µM (active).

With `C/C(=N\Nc1ccc(Cl)nn1)c1ccccc1O`, the Potency was 0.58 µM (active). In the case of `O=S(=O)(NC1CC1)c1ccc(Cl)cc1`, the “activity change, negative = growth inhibition” value was 1.98%. Regarding `COC(=O)c1cc(C(=O)N(Cc2ccccc2)c2ccccn2)cc([N+](=O)[O-])c1`, the “activity change, negative = growth inhibition” value is -1.59%. Take `O=C(COC(=O)CCc1ccc(S(=O)(=O)N2CCOCC2)cc1)Nc1cccc(Cl)c1`: the “activity change, negative = growth inhibition” value is 5.37%.

Regarding `COc1ccc(NC(=O)CC(NC(C)c2ccccc2)C(=O)O)cc1` (stereo unspecified), the “activity change, negative = growth inhibition” value is 1.75%. Same read-out and setting: under `CCN1CCN(C(=O)C2CCN(S(=O)(=O)c3cc(Cl)ccc3Cl)CC2)CC1` stands -22.5%. Regarding `CCN(CC)c1ccc2oc(=O)c(C)nc2c1`, the Potency is 5.8 µM (active). As to `Cc1ccccc1NC(=O)c1ccccc1`, the “activity change, negative = growth inhibition” value is -3.3%. On the same count and under the same terms, for `CCN1C(=O)N[C@@H](c2ccccc2)[C@H](C(C)=O)[C@H]1C` the value was -1.65%. In the case of `Cc1ccc(SCC(=O)N2CCN(c3ccc(F)cc3)CC2)cc1`, the “activity change, negative = growth inhibition” value is -28%. On the same count and under the same terms, for `NC(=O)COC(=O)c1ccc2c(c1)C(=O)N(Cc1ccco1)C2=O` the value was -3.81%; for `Cc1ccc2oc(=O)c3cnn(CC(=O)NCc4ccccc4Cl)c3c2c1`, 2.11%.

With `O=C(N/N=C/c1c(Cl)[nH]c2ccccc12)c1sc2ccccc2c1Cl`, the Potency was 13 µM (active). On to `CCN(C(=O)CSc1nnnn1-c1ccc(OC)cc1)C1CCS(=O)(=O)C1` (stereo unspecified), for which the “activity change, negative = growth inhibition” value was 7.66%. For the compound `CCCOC(=O)c1[nH]c2c(c1C)C(=O)CC(c1cc(OC)c(OC)c(OC)c1)C2` (stereo unspecified), the Potency was 4.61 µM (active). On the same count and under the same terms, for `O=C(Nc1cc(S(=O)(=O)N2CCOCC2)ccc1Cl)c1cc(=O)c2ccccc2o1` the value was 20.6 µM (active). In the case of `COCCn1c(C)cc(C(=O)CSc2nc3ccccc3c(=O)n2C(C)COC)c1C` (stereo unspecified), the Potency was 9.2 µM (active). Turning to `CCCCCCCN=C(C)c1ccccc1O`, the “activity change, negative = growth inhibition” value was -1.56%. Still for that read-out and setting: under `CS(=O)(=O)N(CC(=O)N1CCN(Cc2ccc3c(c2)OCO3)CC1)c1ccc2c(c1)OCO2` stands -25.9%; under `O=[N+]([O-])c1cc2ccccc2nc1-c1ccccc1`, -22.5%. As to `Cc1cccc(N2CC(C(=O)Nc3ccccc3N3CCCC3)CC2=O)c1C` (stereo unspecified), the “activity change, negative = growth inhibition” value is -8.58%. Still for that read-out and setting: for `COc1ccc(C(=O)NCC2CCCO2)cc1S(=O)(=O)NCc1ccc(Cl)cc1` (stereo unspecified) the value was -20.6%; for `CC1COc2ccccc2N1C(=O)c1cccnc1Cl` (stereo unspecified), -1.42%. For the compound `O=c1[nH]c2c(c(=O)n1-c1ccccc1)CCO2`, the “activity change, negative = growth inhibition” value was -19.7%. Turning to `C/C(=N\N(C)C)c1ccc(OCCOc2ccc([N+](=O)[O-])cc2)cc1`, the Potency is 25.9 µM (active).

In the case of `COc1ccc(S(=O)(=O)n2nc(C)c(S(=O)(=O)N3CCOCC3)c2C)cc1`, the “activity change, negative = growth inhibition” value was 18.8%.

Take `Cc1ccc(-n2nc3ccc(NC(=O)/C=C/c4ccco4)cc3n2)cc1C`: the Potency was 18.4 µM (active). Regarding `CCOC(=O)NCc1ccc2c(c1)OCO2`, the “activity change, negative = growth inhibition” value is -1.31%.
